Rows were chosen to be rich in hits. Some 5.7% of all compounds tested hit in one or more screens of this group.
HT1080 IDH1KD tx: qHTS for induction of synthetic lethality in tumor cells producing 2HG: qHTS for the HT-1080-IDH1KD cell line; HT-1080 IDH1 knockdown viability, ATP luminescence, 48 h; Potency, µM (doses to about 46.1 µM), for inactives: at the top dose activity, negative = toxicity, hits mostly cytotoxic; 360,000 compounds, 2% hits; AID 686971, 2013;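 also: 0% = DMSO wells and -100% = cell-free medium wells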
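Cytotoxicity counter-line: IDH1KD HT-1080, 48 h, CellTiter-Glo. Curves classed by r2, magnitude and activity.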
KB-V1 cytotox: qHTS assay for MDR1-selective chemotherapeutics: Primary screen using the drug-selected MDR subline cells KB-V1 | KB-V1 MDR cells viability, CellTiter-Glo, 72 h | Potency, µM (top dose mostly 46.1 µM), hits mostly cytotoxic | 400,000 compounds, 3.4% hits; also: nearly all actives have a fitted effect of over 60% in size
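Potencies derive from concentration-effect curves fitted to normalized luminescence (CellTiter-Glo) of KB-V1 cells treated for 72 h at 37 degrees C in phenol-red-free DMEM containing 10% FBS.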
HT1080-NT tox: qHTS for induction of synthetic lethality in tumor cells producing 2HG: qHTS for the HT-1080-NT fibrosarcoma cell line. 360,000 compounds, 1.6% hits. HT-1080-NT fibrosarcoma viability, CellTiter-Glo ATP luminescence, 48 h. AID 686970, 2013. Potency, µM (titrated, usually from 46.1 µM), inactives show at the highest dose activity, negative = less viability, most hits filed as cytotoxic;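 also: NT is the 2HG producing partner of a matched IDH1 knockdown line; 0% = DMSO-treated cells and -100% = media-only wells without cells; nearly all actives have a fitted effect of over 55% in size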
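HT-1080-NT fibrosarcoma cells (2HG-overproducing), 750 cells/well in RPMI with 5% FBS, dosed after 2 h and incubated 48 h at 37C. CellTiter-Glo luminescence normalized to DMSO and no-cell wells; concentration-response curves fitted and classed.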
KB-3-1 tox: qHTS assay for MDR1-selective chemotherapeutics: Primary screen using the parental adenocarcinoma cell KB-3-1; KB-3-1 viability, CellTiter-Glo ATP luminescence, 72 h; Potency, µM (titrated, usually from 46.1 µM), actives largely listed as cytotoxic; 400,000 compounds, 1.4% hits; AID 1347075, 2019; also: nearly all actives have a fitted effect of over 60% in size
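Multi-concentration cytotoxicity screen in KB-3-1 cells grown in DMEM lacking phenol red with 10% FBS. After 72 h at 37 °C with compound, ATP-dependent luminescence was recorded.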
* marks the source's active call; other numbers are inactive results; i = inactive; ? = inconclusive; . = no result shown; ! = not confirmed by another sample. Calls follow the shape of the dose curve; as a rule, active = well fitted curve in the direction sought with a large enough effect; inconclusive = small, poorly fitted or top-dose-only effect, or another doubt; inactive = no such curve, though single readings can be large; an effect the other way counts as inactive or inconclusive. Unless noted, % is scaled to controls: 0 for no effect and ±100 for the full control effect; potency is read from the fitted curve at half-maximal effect.

SMILES | HT1080 IDH1KD tx | KB-V1 cytotox | HT1080-NT tox | KB-3-1 tox
Cc1ccc(C(=O)c2cc([N+](=O)[O-])ccc2N2CCCCC2)cc1 | 0.92µM* | ? | 0.82µM* | i
COc1ccc(CCNc2oc(Cc3cccc4ccccc34)nc2C#N)cc1OC | -22.7% | 18.4µM* | -22.6% | ?
CN(C)Cc1c(C(=O)N/N=C/c2cccc(OCc3c(F)cccc3Cl)c2)nnn1-c1nonc1N | -0.6% | ? | -0.9% | ?
CCOc1ccc(C(=O)N/N=C(\c2ccccc2)c2ccccn2)cc1 | 2.31µM* | i | ? | ?
Cc1ccc(CN2CCN(/N=C/c3sccc3C)CC2)c(C)c1 | 23.9% | 14.6µM* | 13.7% | i
COc1cccc(C(=O)Nc2ccccc2-c2ccccc2)c1 | -3.6% | i | -4.1% | i
CC[N+](CC)(CC)CCOc1ccc(/C=C/c2ccccc2)cc1 | 16.4µM* | i | ? | ?
COc1ccc(S(=O)(=O)N2CCN(S(=O)(=O)c3ccc4c(c3)OCCO4)CC2)cc1 | -3.4% | i | -2.4% | i
CCCN(CCC)c1cc(C)nc2nc(-c3ccc(C(C)(C)C)cc3)nn12 | . | i | . | i
O=C(CCl)NNC(=O)c1c(O)c2ccccc2[nH]c1=O | 14.6µM* | ? | 11.6µM* | 14.6µM*
CN(C)CCNC(=O)c1cccc2ccc(-c3ccc(-c4ccccc4)cc3)nc12 | ? | 11.6µM* | -4.1% | ?
CC1=C(C(=O)N2CCOCC2)CC(CC(=O)NC2CC2)C(=O)N1CCC1=CCCCC1 (configuration not stated) | 6.6% | i | 8.7% | i
Cc1cccc(N2CC(c3nc4ccc(C)cc4[nH]3)CC2=O)c1 (configuration not stated) | . | i | . | i
Cn1ncc2ccc(-c3ccc4ncnc(NCc5cccs5)c4c3)cc21 | . | i | . | ?
CC(=O)N(O)c1ccc(/C=C2\C=Cc3ccccc32)cc1 | . | ? | . | i
COC(=O)c1c[nH]n2c(=O)c(Cl)c(C)nc12 | 1.0% | i | -3.8% | i
COc1ccccc1NC(=O)c1sc2nc3n(c(=O)c2c1C)N=C(c1cccc(Br)c1)CS3 | . | i | . | i
Cn1c(=O)c2c(ncn2CCOc2cccc(Br)c2)n(C)c1=O | -13.8% | ? | ? | 10.3µM*
O=C(NCc1ccco1)c1ccccc1NS(=O)(=O)c1ccc(Cl)s1 | ? | i | ? | i
Cc1ccccc1N=C1Nc2ccc(Cl)cc2N[C@]12C[C@H]1CCCC(=O)N3CC[C@@H](C2)[C@@H]13 | . | i | . | i
COc1ccccc1C(=O)Nc1ccc(N2CCN(Cc3ccccc3)CC2)cc1 | -2.8% | i | -21.5% | i
COCCNC(=O)[C@H](CSCc1ccccc1)N1Cc2ccccc2C1=O | 0.3% | 9.2µM* | 3.3% | i
Cc1ccc(S(=O)(=O)Nc2ccc(-c3ccc(N4CCCCCC4)nn3)cc2)cc1C | . | i | . | ?
O=C(Cc1ccccc1)Nc1c(C(=O)N2CCN(c3ccc(F)cc3)CC2)oc2ccccc12 | . | 11.6µM* | . | i
O=C(CNS(=O)(=O)c1ccc(Br)s1)N1CCN(c2ccc(F)cc2)CC1 | -1.2% | 18.4µM*! | -2.0% | 23.1µM*!
SMILES | HT1080 IDH1KD tx | KB-V1 cytotox | HT1080-NT tox | KB-3-1 tox
c1ccc(-c2ccc3c(c2)c2c4n3CCN=C4CCC2)cc1 | ? | 10.3µM* | ? | ?
Cc1cc(=O)[nH]c2ccc(Cl)cc12 | 2.3% | ? | 3.7% | 2.31µM*
O=c1c2c3c(sc2ncn1/N=C/c1ccc([N+](=O)[O-])o1)CCCC3 | ? | 20.6µM* | ? | 20.6µM*
O=C(CCN1CCC(c2ccccc2)C1)c1cccs1 (configuration not stated) | 3.98µM* | i | ? | i
Nc1ncnc(Sc2ncccn2)c1[N+](=O)[O-] | 16.4µM* | ? | -14.1% | 3.66µM*
CC(C)NC(=O)c1ccc(CSc2nc3ccncc3n2Cc2cccc(F)c2)cc1 | . | i | . | i

Bioassay records from PubChem BioAssay.
